High-throughput results from PubChem BioAssay.
GRP78 ERSR act = qHTS for Inducers of the Endoplasmic Reticulum Stress Response (ERSR) in Human Glioma: qHTS. U87-MG GRP78 promoter luciferase reporter, 16 h. Potency, µM, without a hit: top-dose activation, most hits filed as activators. actives 0.02% (n = 420,000); further: potency means the concentration at half of the fitted maximal effect; series mostly up to about 76 µM; % of control where 0% means no effect; nearly all actives have a fitted effect of over 35% in size
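Stably transfected U87-MG human glioma cells carrying a GRP78-based luminescent sensor were seeded at 1000 cells/well, pin-dosed with compounds and incubated 16 h. Luciferase reagent was then added, and end-point luminescence was read after 10 min at room temperature.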
Mito fusion act = qHTS Assay for Small Molecule Inhibitors of Mitochondrial Division or Activators of Mitochondrial Fusion. S. cerevisiae fusion-defective mutant growth rescue, CellTiterGlo 48 h. Potency, µM (titrated, usually from 46.1 µM), for the others: top-dose growth rescue (activation), most hits filed as activators. actives 0.23% (n = 320,000). AID 485298, 2010; further: potency means the concentration at half of the fitted maximal effect; % of control where 0% means no effect; nearly all actives have a fitted effect of over 45% in size
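S. cerevisiae fusion-defective temperature-sensitive mutants (e.g. fzo1-1, mgm1-5) grown 48 h at 37C in YPEG (ethanol/glycerol non-fermentable) medium with 23 nl compound per well; growth rescue read as CellTiterGlo luminescence.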
miR-21 reporter = qHTS Assay for Modulators of miRNAs and/orActivators of miR-21; 340,000 tested, under 10 active; AID 2288, 2010; HeLa miR-21 FLuc reporter, luciferase, 48 h; Potency, µM (top dose mostly 38.3 µM), without a hit: at the highest dose activity change, positive = activation, actives largely listed as activators;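 further: % of control where 0% means no effect; miR-21 action dims this reporter so a rising signal means less miR-21 action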
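HeLa miR-21-FLuc reporter line, endogenous miR-21; 2000 cells/well in DMEM/10% FBS; compound titration up to ~40uM final, 48 h, 37 degree Celsius; luciferase detection reagent, 15 min lysis, CCD luminescence.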
Nrf2 activator = qHTS of Nrf2 Activators; AREc32 ARE-luciferase reporter (MCF7-derived line), luminescence, 24 h; Potency, µM (doses to about 46.1 µM), for inactives: at the highest dose activation, usual class: activators; actives 0.31% (n = 410,000); AID 624171, 2012; further: potency means the concentration at half of the fitted maximal effect; % of control where 0% means no effect; nearly all actives have a fitted effect of over 65% in size
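Each well held 1000 AREc32 cells, which were incubated with compound for 24 hr at 37 deg C after overnight attachment, and ARE reporter activity was quantified by firefly luciferase luminescence.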
Nrf2 block = Nrf2 qHTS screen for inhibitors | A549 ARE-Fluc reporter, luciferase luminescence, 18-24 h | Potency, µM (doses to about 46 µM), for inactives: at the highest dose activity change, negative = inhibition, hits mostly inhibitors | actives 2.1% (n = 360,000); further: potency means the concentration at half of the fitted maximal effect; on the % scale 0 is the no-effect control and ±100 the full control effect; nearly all actives have a fitted effect of over 60% in size
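A549 ARE_Fluc cells, 5000/well, 5% FBS OPTI-MEM; compounds in dose-response, 18-24 h at 37 °C/5% CO2; CellTiter-Fluor viability read (Ex 405/Em 525), then BugLite luciferase luminescence = Nrf2 activity.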
A549 viability = Nrf2 qHTS screen for inhibitors: counterscreen for cytotoxicity | A549 ARE-Fluc cells, CellTiter-Fluor viability, 18-24 h | Potency, µM (highest dose often 46 µM), for inactives: top-dose activity change, negative = cytotoxicity, most hits filed as inhibitors | actives 0.16% (n = 390,000); further: potency means the concentration at half of the fitted maximal effect; on the % scale 0 is the no-effect control and ±100 the full control effect
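A549 ARE_Fluc cells in 5% FBS OPTI-MEM were exposed to compounds in concentration-response for 18-24 h at 37 deg C. Viability was read by CellTiter-Fluor fluorescence (Ex 405/Em 525) after 30 min, before the luciferase read.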
Starred values were filed as active, the others as inactive; ? = inconclusive; nt = no result shown; ! = not confirmed by another sample. Sampled rows, rich in hits. Any-hit rate of the full collection: about 2.3%. The call rests on the fitted dose curve; in most records, active means well fitted curve in the direction sought with a large enough effect; inconclusive means small, poorly fitted or top-dose-only effect, or another doubt; inactive means no such curve, though single readings can be large; an effect the other way counts as inactive or inconclusive.

SMILES	GRP78 ERSR act	Mito fusion act	miR-21 reporter	Nrf2 activator	Nrf2 block	A549 viability
COc1cc(/C=N/N=C(/N)c2nonc2N)cc(Br)c1OCc1cccc(C)c1	-10%	17%	1%	0%	21µM*	-21%
Cc1ccc(Cl)cc1N1CCN(C(=O)CNC(=O)c2ccc(Br)o2)CC1	2%	16µM*	nt	4%	-24%	1%
CCOC(=O)c1ccccc1NC(=O)c1ccc(Cl)c(S(=O)(=O)N2CCOCC2)c1	-1%	nt	nt	2%	?	-4%
CCCCS/C(=C(/C#N)C(N)=O)c1cc2c([nH]1)CCCC2	2%	13µM*	?	?	-11%	-21%
Cc1cccc(N2CCN(C(=O)Cn3ccc4ccccc4c3=O)CC2)c1C	-3%	8%	7%	0%	18µM*	-5%
CCOC(=O)C1CCN(Cc2cc(Cl)c3ccccc3c2O)CC1	28µM*	-30%	15%	?	-10%	-7%
C=CCN1C(=O)/C(=C/c2ccc(O)c(OC)c2)S/C1=N/c1nccs1	-2%	?	-6%	4%	-4%	-17%
Cc1cc(C)n2nc(-c3ccc(F)cc3)nc2n1	2%	0%	-47%	?	?	1%
O=c1cc(COc2ccccc2[N+](=O)[O-])nc2sccn12	1%	0%	-10%	8.9µM*	4%	-3%
COc1ccc(CNC(=O)CCc2cn(Cc3cc(C)ccc3C)c3ccccc23)cc1OC	-4%	nt	10%	0%	23µM*	-5%
CCn1c(=O)cc(SCC(=O)Nc2ccc(OC)c(OC)c2)c2ccccc21	-9%	0%	21%	1%	16µM*	-26%
CCn1c(C(=O)O)c(CC(=O)NC2CCCCCC2)c2ccccc21	-4%	-7%	-3%	0%	-15%	-3%
CC(=O)N(Cc1ccccc1)Cc1nc2sc(C)c(C)c2c(=O)[nH]1	-2%	-7%	0%	4%	?	7%
Cc1ccc(C(=O)OCC(=O)NC2CCCc3ccccc32)o1 (stereo not drawn)	3%	5%	nt	-1%	-17%	0%
N#CC[C@H](c1ccccc1)N1CCN(Cc2ccccc2)CCC1=O	-7%	2%	-1%	0%	-11%	7%
Cc1ccc(CNC(=O)c2ccc(Cn3c(SCc4ccccc4F)nc4cccnc43)cc2)cc1	1%	nt	3%	0%	?	-14%
COC(=O)c1c(NC(=O)c2cccnc2)sc(C(=O)N(C)C)c1C	-2%	-2%	-5%	0%	?	0%
CCOc1cc(/C=C/C(=O)Nc2ccc(C(=O)NCCN(CC)CC)cc2)ccc1OCC(C)C	-14%	3%	-2%	-4%	?	?
Cc1ccc(S(=O)(=O)N(C)C)cc1NC(=O)c1cc(C(C)(C)C)nn1Cc1ccccc1	-4%	1%	11%	2%	10µM*	5%
Cc1occc1C(=O)N/N=C/C=C/c1ccccc1	1%	14%	-59%	-5%	4%	10%
COc1ccc2cc3cc(C(=O)NCc4ccccn4)oc3nc2c1	2%	4%	-12%	3%	-23%	1%
CCN(Cc1ccccc1)c1ccc(/C=N/NC(=O)c2cccc(S(=O)(=O)N3CCOCC3)c2)cc1	-3%	-3%	?	3%	12µM*	-22%
CCCN(CCC)C(=O)CC(c1ccccc1)c1cc(Br)ccc1O (stereo not drawn)	5%	29%	9%	0%	16µM*	?
Cc1cc(C)cc(NC(=O)N2CCC(C(=O)c3ccc(F)cc3)CC2)c1	-2%	-16%	9%	-1%	15µM*	-15%
CCOc1cccc(-c2c(C(=O)N/N=C/c3ccc(C)s3)nnn2-c2nonc2N)c1	-5%	-4%	-7%	0%	-9%	-8%
SMILES	GRP78 ERSR act	Mito fusion act	miR-21 reporter	Nrf2 activator	Nrf2 block	A549 viability
NS(=O)(=O)c1ccc(CCNCc2cccs2)cc1	-4%	0%	1%	-1%	5%	-1%
CCOc1ccc(-c2c(C(=O)N/N=C/c3cccs3)nnn2-c2nonc2N)cc1	2%	1%	3%	1%	12µM*	1%
O=C(NCCc1cn2ccccc2n1)c1cc(COc2ccc3ncccc3c2)on1	-7%	9%	?	4%	16µM*	?
Cc1ccccc1C(=O)NC(=S)NCC(=O)c1ccccc1	0%	-4%	-1%	0%	1%	-1%
CC(C)N(C(=O)Cn1c(-c2ccccc2Cl)nc2ccccc21)c1ccccc1	-2%	0%	-15%	2%	11%	-3%
O=c1cc(/C=C/c2cccs2)[nH]c2ccccc12	1%	1%	16%	0%	13µM*	-14%
COCCn1c(C)cc(C(=O)CSc2nnc(C)s2)c1C	-16%	-10%	?	-1%	15µM*	-2%
CCCCc1ccc(S(=O)(=O)NCCc2ccncc2)cc1	-6%	4%	11%	0%	nt	-2%
Cc1cccc(CCNC(=O)c2cc3c(s2)-c2c(C)cccc2OC3)c1	-6%	nt	6%	2%	?	7%
C=CCC[C@@H](Cc1ccc(F)cc1)C(=O)OC[C@@H](NC(=O)[C@@H](CC=C)CC(=O)N[C@@H](CO)Cc1ccccc1)C(C)(C)C	-1%	nt	nt	-1%	21µM*	?
COc1ccc(CN2CCN(C(=O)C3CCN(S(=O)(=O)c4cccs4)CC3)CC2)c(OC)c1OC	-5%	3%	4%	0%	15µM*	-4%
Cc1ccc(C(=O)CSc2ncnc3ccccc23)o1	-3%	-1%	-48%	13µM*	?	-3%
CS(=O)(=O)Nc1ccc([N+](=O)[O-])cc1Oc1ccccc1	-3%	23µM*!	-7%	0%	?	-9%
Cc1cccc(Cc2c(C)nc3c(C(=O)NCc4ccco4)cnn3c2C)c1	4%	2%	19%	15%	23µM*	?
CCCCC#Cc1cncc(C(=O)NN)c1	-1%	18%	-2%	0%	18µM*	3%
